The structures appear in SMILES notation. Where “and” joins values, the source holds several entries; their conditions need not be identical. Equal entries are not always repeated. Out of some 400,000 compounds screened, about 3,700 (0.93%) were called active. Roughly 3% stayed inconclusive and do not appear here. Many of the other results were omitted from the sample, so actives are more common in it than they were. A number with no mark means an inactive call. Calls follow the shape of the dose curve; as a rule, active = well fitted inhibition curve with a large enough effect; inconclusive = small, poorly fitted or top-dose-only effect, or another doubt; inactive = no such curve, though single readings can be large or run the other way.
% is scaled to controls: 0 for no effect and ±100 for the full control effect; potency is read from the fitted curve at half-maximal effect.

Chain of Vitamin D3 receptor (Homo sapiens) (P11473 whole entry, looked up): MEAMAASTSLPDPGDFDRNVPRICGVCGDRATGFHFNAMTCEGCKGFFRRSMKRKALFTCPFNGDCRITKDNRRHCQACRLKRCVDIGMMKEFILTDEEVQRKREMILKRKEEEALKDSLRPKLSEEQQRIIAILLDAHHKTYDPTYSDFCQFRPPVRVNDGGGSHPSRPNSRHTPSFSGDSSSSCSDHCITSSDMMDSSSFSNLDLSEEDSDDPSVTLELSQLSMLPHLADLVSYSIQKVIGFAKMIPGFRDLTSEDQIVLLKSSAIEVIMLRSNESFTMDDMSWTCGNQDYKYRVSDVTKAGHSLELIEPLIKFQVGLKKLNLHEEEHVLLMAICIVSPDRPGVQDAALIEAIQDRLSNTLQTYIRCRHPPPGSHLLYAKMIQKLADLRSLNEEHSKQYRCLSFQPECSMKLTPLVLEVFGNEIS

In the assay the target is Vitamin D3 receptor (Homo sapiens) (UniProt P11473). Put plainly: Inhibitors of the vitamin D receptor (VDR): qHTS. The settings on record: VDR-SRC2-3 peptide fluorescence polarization, 2 h; max response, negative = inhibition: stronger effect = lower value. A digest of the protocol:
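After 23 nl compound addition and a short centrifugation, plates sat for 2 hours at ambient temperature; polarization of fluorescence then indicated loss of VDR binding to peptide SRC2-3.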
On the technique in general: Quantitative high-throughput screening tests each substance at several concentrations.
In the case of `C=C1C(=CC=C2CCC[C@@]3(C)[C@@H]2CC[C@H]3[C@H](C)CCCC(C)C)C[C@@H](O)C[C@@H]1O`, the max response, negative = inhibition was 8.33%.

With `Cc1ccc(-c2cc(C(=O)NC3CCN(Cc4ccccc4)CC3)c3ccccc3n2)cc1`, the max response, negative = inhibition is -7.79%.

With `O=C(NCc1ccccc1)c1ccc2c(c1)nc1n2CCCCC1`, the max response, negative = inhibition was 12.2%.

For `CC(=O)c1c(C)n(S(=O)(=O)c2ccc(Cl)cc2)c2ccc(NS(=O)(=O)c3ccc(Cl)cc3)cc12`, the Potency was 79.4 µM (active).

Turning to `CN(Cc1ccco1)c1cc(-c2ccccc2C(F)(F)F)ncn1`, the Potency is 39.8 µM (active).

On to `CC(=O)NCC(O)c1ccc([N+](=O)[O-])cc1` (centres undefined), for which the max response, negative = inhibition was -16.9%.

Take `CCCCOc1ccc(CN2C(=O)C(=O)c3cc(Br)cc(C)c32)cc1OC`: the Potency is 14.1 µM (active).

As for `COc1ccc(NC(=O)c2cc3cc(C)ccc3n2C)cc1`, the max response, negative = inhibition was 8.19%.

Regarding `Cn1c(=O)[nH]c(=O)c2c1nc(NCCc1ccccc1)n2Cc1ccc(F)cc1`, the max response, negative = inhibition is -22.7%.

For `O=C(CSc1nccn1C1CCCC1)Nc1cc(C(F)(F)F)ccc1Cl`, the max response, negative = inhibition was 24.3%.

For the compound `CC(Sc1nc(-c2ccccc2)cc(C(F)(F)F)n1)C(=O)Nc1ccc2c(c1)OCO2` (centres undefined), the max response, negative = inhibition was -18.9%.

Turning to `O=C(c1cc(-c2ccc(Cl)cc2)on1)N1CCN(c2ccccc2)CC1`, the max response, negative = inhibition was 0.117%.

As to `COc1ccc(CCNC(=O)CCCn2c(=O)c3ccccc3n(Cc3ccc(C)cc3)c2=O)cc1OC`, the max response, negative = inhibition is -9.82%.

For `C#CC(C)(CC)NC(=O)Cn1nnc(-c2ccc(OCc3c(F)cccc3Cl)cc2)n1` (centres undefined), the max response, negative = inhibition is 15.5%.

Turning to `COc1ccc(-n2ccnc(NCCc3ccc(Cl)cc3)c2=O)cc1OC`, the max response, negative = inhibition was 6.6%.

As to `CCOC(=O)C1CCN(C(=O)Nc2ccc(Cl)cc2)CC1`, the max response, negative = inhibition was 6.67%.

Turning to `COc1ccccc1-c1nc(N2CCN(C)CC2)c2ccccc2n1`, the max response, negative = inhibition is -9.82%.

For `CCOC(=O)Cc1csc(SCC(=O)Nc2ccc(C)cc2F)n1`, the max response, negative = inhibition was -24.6%.

As for `COc1cc(OC)cc(C(=O)NCCc2csc3nc(-c4ccccc4F)nn23)c1`, the max response, negative = inhibition was 1.56%.

In the case of `C=C(C(C)=O)C(O)c1cccs1` (centres undefined), the max response, negative = inhibition is -7.76%.

Consider `CC[C@]1([C@H]2O[C@@H]([C@@H]3O[C@](O)(CO)[C@@H](C)C[C@H]3C)C[C@H]2C)CC[C@@H]([C@]2(C)CC[C@@]3(C[C@@H](O)[C@@H](C)[C@@H]([C@H](C)[C@H](OC)[C@H](C)C(=O)O)O3)O2)O1`, for which the max response, negative = inhibition is 3.44%.

`O=C(Cn1ncc(N2CCCC2)c(Br)c1=O)c1ccc(Cl)cc1`: the max response, negative = inhibition was -1.29%.

For `COc1ccc(NS(=O)(=O)c2ccc(N3CCOCC3)c(NC(=O)/C=C/C(=O)O)c2)cc1`, the max response, negative = inhibition was 1.49%.

For `Cc1ccccc1C1=N/C(=C/c2cccnc2)C(=O)O1`, the Potency was 70.8 µM (active).

Take `CSc1nc(Nc2ccc(F)cc2)cc(-c2ccccc2)n1`: the max response, negative = inhibition was 5.7%.

Take `COCCNC(=S)Nc1cc(S(=O)(=O)N2CCOCC2)ccc1N1CCCCC1`: the Potency is 35.5 µM (active).

For `CO/N=C(\C(=O)N[C@@H]1C(=O)N2C(C(=O)O)=C(COC(C)=O)CS[C@H]12)c1csc(N)n1` (stereo in doubt), the max response, negative = inhibition is -16.4% and -7.75% and -25.8%.

Regarding `O=[N+]([O-])c1ccccc1S(=O)(=O)Nc1cccc2cccnc12`, the max response, negative = inhibition was 0.987% and -18.8%.

For `COC(=O)c1cc(NC(=O)CCc2c(C)nc3c4c(C)cc(C)nc4nn3c2C)cc(C(=O)OC)c1`, the max response, negative = inhibition is -12%.

`Cc1ccc(-n2c(SCC(=O)c3ccccc3)nc3c([nH]c4ccccc43)c2=O)cc1`: the max response, negative = inhibition is 23.5%.

In the case of `Cc1c(Br)cc(C(=O)N2CCCCCC2)c(C)c1C`, the max response, negative = inhibition is -2.34%.

For the compound `O=C(CN1CCSc2ccccc21)N1CCN(c2ccccc2)CC1`, the max response, negative = inhibition was 16.3%.

As to `CC(C)n1cnc2c(NCc3ccccc3)cc(OCC3CCN(C)CC3)cc21`, the Potency was 50.1 µM (active).

As for `O=c1[nH]c(CSc2ncc(-c3ccc(F)cc3)n2Cc2ccco2)nc2ccccc12`, the max response, negative = inhibition was 7.47%.

Consider `CCN(CC)CCNc1ncnc2c1cnn2-c1cc(Cl)ccc1C`, for which the max response, negative = inhibition is 11.7%.

As to `O=C(/C(=C/c1cccc(Cl)c1)c1nc2ccccc2[nH]1)c1ccccc1`, the Potency is 79.4 µM (active).

In the case of `CCS(=O)(=O)c1cc([N+](=O)[O-])c(Sc2ccccc2N)s1`, the Potency is 28.2 µM (active).

As to `COc1ccc(NC(=O)C2CCCN(S(=O)(=O)c3cccc4nonc34)C2)cc1Cl` (centres undefined), the max response, negative = inhibition is -11.1%.

Regarding `O=C1CC(c2ccccc2)CC2=C1C(c1ccco1)n1nc(C(F)(F)F)nc1N2` (centres undefined), the max response, negative = inhibition is -0.088%.

On to `CCc1ccccc1NC(=O)c1sc2nc3c(cc2c1N)CN(Cc1ccccc1)CC3`, for which the max response, negative = inhibition is -9.37%.

For `O=C1C(c2ccccn2)=[N+]([O-])c2ccccc21`, the Potency was 12.6 µM (active).

Take `Cc1ccc(C)c(N2CCN(C(c3ccccc3)c3nnc(-c4ccccc4)o3)CC2)c1` (centres undefined): the max response, negative = inhibition was 0%.

Take `C#CCN1C(=O)C(O)(CC(=O)c2cc(OC)ccc2OC)c2ccccc21` (centres undefined): the max response, negative = inhibition is -3.89%.

For the compound `CCOC(=O)c1c(NC(=O)Cc2coc3ccc(CC)cc23)sc2c1CCC2`, the max response, negative = inhibition is 2.49%.
